{
  "source": "the supplement of paper PMC8728848",
  "binders": {"B1": {"name": "3FTT (Staphylococcus aureus), Q5HCZ5 (protein)", "chain": "MTEKEKMLAEKWYDANFDQYLINERARAKDICFELNHTRPSATNKRKELIDQLFQTTTDNVSISIPFDTDYGWNVKLGKNVYVNTNCYFMDGGQITIGDNVFIGPNCGFYTATHPLNFHHRNEGFEKAGPIHIGSNTWFGGHVAVLPGVTIGEGSVIGAGSVVTKDIPPHSLAVGNPCKVVRKIDNDLPSETLNDETIK"}},
  "test_in_all_cases": "glycan array binding signal (z-score within array); higher = stronger binding",
  "details_in_all_cases": "glycan notation: IUPAC condensed, linker removed",
  "key": {"[1]": {"target": "Fuc(a1-2)Gal(b1-3)GalNAc(a1-3)[Fuc(a1-2)]Gal(b1-4)GlcNAc", "summary_of_the_method": "(§1)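 The binding signal is a Z-score computed within each array and averaged over linkers. Arrays of the same protein sequence at different concentrations or buffers were also averaged together. Data originate from 3228 arrays in the Consortium for Functional Glycomics database, kept only where the protein sequence was available.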"}, "[2]": {"target": "Fuc(a1-2)Gal(b1-3)GalNAc(b1-3)Gal", "summary_of_the_method": "as §1"}, "[3]": {"target": "Fuc(a1-2)Gal(b1-3)GlcNAc(b1-3)Gal(b1-4)Glc", "summary_of_the_method": "as §1"}, "[4]": {"target": "Fuc(a1-2)Gal(b1-3)GlcNAc(b1-3)[Neu5Ac(a2-6)Gal(b1-4)GlcNAc(b1-6)]Gal(b1-4)Glc", "summary_of_the_method": "as §1"}, "[5]": {"target": "Fuc(a1-2)Gal(b1-4)[Fuc(a1-3)]GlcNAc(b1-2)Man(a1-3)[Fuc(a1-2)Gal(b1-4)[Fuc(a1-3)]GlcNAc(b1-2)Man(a1-6)]Man(b1-4)GlcNAc(b1-4)GlcNAc", "summary_of_the_method": "as §1"}, "[6]": {"target": "Fuc(a1-2)Gal(b1-4)[Fuc(a1-3)]GlcNAc(b1-3)GalNAc", "summary_of_the_method": "as §1"}, "[7]": {"target": "Fuc(a1-2)[GalNAc(a1-3)]Gal(b1-3)GlcNAc(b1-2)Man(a1-3)[Fuc(a1-2)[GalNAc(a1-3)]Gal(b1-3)GlcNAc(b1-2)Man(a1-6)]Man(b1-4)GlcNAc(b1-4)GlcNAc", "summary_of_the_method": "as §1"}, "[8]": {"target": "Fuc(a1-2)[GalNAc(a1-3)]Gal(b1-3)GlcNAc(b1-2)Man(a1-3)[Fuc(a1-2)[GalNAc(a1-3)]Gal(b1-3)GlcNAc(b1-2)Man(a1-6)]Man(b1-4)GlcNAc(b1-4)[Fuc(a1-6)]GlcNAc", "summary_of_the_method": "as §1"}, "[9]": {"target": "Fuc(a1-2)[GalNAc(a1-3)]Gal(b1-4)GlcNAc(b1-3)Gal(b1-4)GlcNAc", "summary_of_the_method": "as §1"}, "[10]": {"target": "Fuc(a1-3)[Gal(b1-4)]GlcNAc(b1-6)GalNAc", "summary_of_the_method": "as §1"}, "[11]": {"target": "Gal(a1-4)Gal(b1-3)GlcNAc(b1-2)Man(a1-3)[Gal(a1-4)Gal(b1-3)GlcNAc(b1-2)Man(a1-6)]Man(b1-4)GlcNAc(b1-4)GlcNAc", "summary_of_the_method": "as §1"}, "[12]": {"target": "Gal(a1-4)Gal(b1-4)Glc", "summary_of_the_method": "as §1"}, "[13]": {"target": "Gal(b1-3)Gal(b1-4)GlcNAc", "summary_of_the_method": "as §1"}, "[14]": {"target": "Gal(b1-3)GalNAc", "summary_of_the_method": "as §1"}, "[15]": {"target": "Gal(b1-3)[Fuc(a1-4)]GlcNAc(b1-2)Man(a1-3)[Gal(b1-3)[Fuc(a1-4)]GlcNAc(b1-2)Man(a1-6)]Man(b1-4)GlcNAc(b1-4)GlcNAc", "summary_of_the_method": "as §1"}, "[16]": {"target": "Gal(b1-3)[Fuc(a1-4)]GlcNAc(b1-3)Gal(b1-4)GlcNAc", "summary_of_the_method": "as §1"}, "[17]": {"target": "Gal(b1-4)GlcNAc(b1-2)Man(a1-3)[Man(a1-6)]Man(b1-4)GlcNAc(b1-4)GlcNAc", "summary_of_the_method": "as §1"}, "[18]": {"target": "Gal3S(b1-4)Glc6S", "summary_of_the_method": "as §1"}, "[19]": {"target": "GalNAc(b1-3)Gal", "summary_of_the_method": "as §1"}, "[20]": {"target": "GalNAc(b1-4)GlcNAc(b1-2)Man(a1-3)[GalNAc(b1-4)GlcNAc(b1-2)Man(a1-6)]Man(b1-4)GlcNAc(b1-4)GlcNAc", "summary_of_the_method": "as §1"}, "[21]": {"target": "GlcNAc(a1-4)Gal(b1-4)GlcNAc(b1-3)Gal(b1-4)GlcNAc", "summary_of_the_method": "as §1"}, "[22]": {"target": "GlcNAc(b1-2)[GlcNAc(b1-6)]Man(a1-6)[GlcNAc(b1-2)Man(a1-3)]Man(b1-4)GlcNAc(b1-4)GlcNAc", "summary_of_the_method": "as §1"}, "[23]": {"target": "GlcNAc(b1-3)[GlcNAc(b1-6)]GalNAc", "summary_of_the_method": "as §1"}, "[24]": {"target": "Kdn(a2-3)Gal(b1-4)[Fuc(a1-3)]GlcNAc", "summary_of_the_method": "as §1"}, "[25]": {"target": "Kdn(a2-6)Gal(b1-4)GlcNAc", "summary_of_the_method": "as §1"}, "[26]": {"target": "Man(a1-2)Man(a1-2)Man(a1-3)Man", "summary_of_the_method": "as §1"}, "[27]": {"target": "Man(a1-2)Man(a1-2)Man(a1-6)[Man(a1-3)]Man", "summary_of_the_method": "as §1"}, "[28]": {"target": "Man(a1-2)Man(a1-3)[Man(a1-2)Man(a1-6)]Man(a1-6)[Man(a1-2)Man(a1-2)Man(a1-3)]Man", "summary_of_the_method": "as §1"}, "[29]": {"target": "Neu5Ac(a2-3)Gal(b1-3)GlcNAc(b1-3)GalNAc", "summary_of_the_method": "as §1"}, "[30]": {"target": "Neu5Ac(a2-3)Gal(b1-3)[Neu5Ac(a2-6)]GalNAc", "summary_of_the_method": "as §1"}, "[31]": {"target": "Neu5Ac(a2-3)Gal(b1-4)GlcNAc(b1-3)Gal", "summary_of_the_method": "as §1"}, "[32]": {"target": "Neu5Ac(a2-3)Gal(b1-4)[Fuc(a1-3)]GlcNAc(b1-3)Gal(b1-4)GlcNAc", "summary_of_the_method": "as §1"}, "[33]": {"target": "Neu5Ac(a2-3)Gal(b1-4)[Fuc(a1-3)]GlcNAc(b1-3)Gal(b1-4)[Fuc(a1-3)]GlcNAc(b1-3)Gal(b1-4)[Fuc(a1-3)]GlcNAc", "summary_of_the_method": "as §1"}, "[34]": {"target": "Neu5Ac(a2-3)Gal6S(b1-4)GlcNAc", "summary_of_the_method": "as §1"}, "[35]": {"target": "Neu5Ac(a2-3)[Neu5Ac(a2-6)]GalNAc", "summary_of_the_method": "as §1"}, "[36]": {"target": "Neu5Ac(a2-6)Gal(b1-4)GlcNAc(b1-2)Man(a1-6)[Man(a1-3)]Man(b1-4)GlcNAc(b1-4)GlcNAc", "summary_of_the_method": "as §1"}, "[37]": {"target": "Neu5Ac(a2-8)Neu5Ac(a2-8)Neu5Ac(a2-3)Gal(b1-4)Glc", "summary_of_the_method": "as §1"}, "[38]": {"target": "Neu5Ac9Ac(a2-3)Gal(b1-3)GlcNAc", "summary_of_the_method": "as §1"}},
  "note": "This is one part of a sample in which the strongest signals are shown more often than they occur.",
  "data": [
    {"binder": "B1", "values": [
      {"measurement": "glycan array binding signal (z-score)", "setting": "[1]", "value": -0.281},
      {"measurement": "glycan array binding signal (z-score)", "setting": "[2]", "value": 1.06},
      {"measurement": "glycan array binding signal (z-score)", "setting": "[3]", "value": -0.165},
      {"measurement": "glycan array binding signal (z-score)", "setting": "[4]", "value": -0.004},
      {"measurement": "glycan array binding signal (z-score)", "setting": "[5]", "value": 0.815},
      {"measurement": "glycan array binding signal (z-score)", "setting": "[6]", "value": 1.26},
      {"measurement": "glycan array binding signal (z-score)", "setting": "[7]", "value": 0.032},
      {"measurement": "glycan array binding signal (z-score)", "setting": "[8]", "value": 0.227},
      {"measurement": "glycan array binding signal (z-score)", "setting": "[9]", "value": -0.09},
      {"measurement": "glycan array binding signal (z-score)", "setting": "[10]", "value": 0.714},
      {"measurement": "glycan array binding signal (z-score)", "setting": "[11]", "value": -0.237},
      {"measurement": "glycan array binding signal (z-score)", "setting": "[12]", "value": -0.171},
      {"measurement": "glycan array binding signal (z-score)", "setting": "[13]", "value": 0.256},
      {"measurement": "glycan array binding signal (z-score)", "setting": "[14]", "value": -0.105},
      {"measurement": "glycan array binding signal (z-score)", "setting": "[15]", "value": 19.9},
      {"measurement": "glycan array binding signal (z-score)", "setting": "[16]", "value": -0.017},
      {"measurement": "glycan array binding signal (z-score)", "setting": "[17]", "value": -0.261},
      {"measurement": "glycan array binding signal (z-score)", "setting": "[18]", "value": 0.798},
      {"measurement": "glycan array binding signal (z-score)", "setting": "[19]", "value": -0.332},
      {"measurement": "glycan array binding signal (z-score)", "setting": "[20]", "value": 5.95},
      {"measurement": "glycan array binding signal (z-score)", "setting": "[21]", "value": 0.607},
      {"measurement": "glycan array binding signal (z-score)", "setting": "[22]", "value": -0.134},
      {"measurement": "glycan array binding signal (z-score)", "setting": "[23]", "value": -0.288},
      {"measurement": "glycan array binding signal (z-score)", "setting": "[24]", "value": 0.16},
      {"measurement": "glycan array binding signal (z-score)", "setting": "[25]", "value": -0.292},
      {"measurement": "glycan array binding signal (z-score)", "setting": "[26]", "value": -0.082},
      {"measurement": "glycan array binding signal (z-score)", "setting": "[27]", "value": -0.073},
      {"measurement": "glycan array binding signal (z-score)", "setting": "[28]", "value": -0.089},
      {"measurement": "glycan array binding signal (z-score)", "setting": "[29]", "value": -0.066},
      {"measurement": "glycan array binding signal (z-score)", "setting": "[30]", "value": -0.057},
      {"measurement": "glycan array binding signal (z-score)", "setting": "[31]", "value": 0.012},
      {"measurement": "glycan array binding signal (z-score)", "setting": "[32]", "value": 0.162},
      {"measurement": "glycan array binding signal (z-score)", "setting": "[33]", "value": -0.195},
      {"measurement": "glycan array binding signal (z-score)", "setting": "[34]", "value": 0.037},
      {"measurement": "glycan array binding signal (z-score)", "setting": "[35]", "value": 0.223},
      {"measurement": "glycan array binding signal (z-score)", "setting": "[36]", "value": -0.226},
      {"measurement": "glycan array binding signal (z-score)", "setting": "[37]", "value": 0.056},
      {"measurement": "glycan array binding signal (z-score)", "setting": "[38]", "value": -0.153}
    ]}
  ]
}
